# In PubChem BioAssay (NCI):
# Several values for one entry are separate records, joined by “and”; a condition that tells them apart may be missing. Equal entries are not always repeated. Compounds without any hit were thinned out: in the full panel of roughly 79,000, 15% have a hit. A number with no mark means an inactive call. Activity calls are given as the source filed them. Cut-off read from the data, not from the text of the source: active = growth inhibition above about 70%; inactive = the rest.
# Assay: NCI Yeast Anticancer Drug Screen. Data for the mec2-1 strain (AID 157)
# Conditions: S. cerevisiae mec2-1 strain, hits give high values
# Description: Growth inhibition of yeast strains with defined genetic alterations is measured as a screen for potential anti-cancer activity. Selected strains with alterations in DNA damage repair or cell cycle control were exposed to compounds and growth inhibition was measured relative to vehicle treated controls. The strain used in this assay is mec2-1
# [1] = at 5.0 µM (retest, dose inferred, filed as 0.5)
# [2] = at 50.0 µM (retest, dose inferred, filed as 5.0)
SMILES,growth inhibition [1],growth inhibition [2],growth inhibition (at 50.0 µM)
CN(C)c1ccc(/C=C/c2nccc3ccccc23)cc1,8%,96% (active),91.9% (active)
OC(c1cc2ccc(C(F)(F)F)cc2c2cc(C(F)(F)F)ccc12)C1CCCCN1 (stereo not given),77% (active),98% (active),92% (active)
CCOC(=O)C1C(C(C)C)C2(C#N)C(=N)OC1(C)C2(C#N)C#N (stereo not given),6%,53%,52.2%
COc1ccc2c(c1)C(OC)C1c3c(cc4c(c3-2)OCO4)CCN1C (stereo not given),14%,27%,-17.5%
CC(C)NC(=O)C(C)O (stereo not given),1%,2%,
CCCCCCCCCCCCCCCc1ccc(C(=O)C[n+]2ccccc2)cc1,23%,98% (active),89.7% (active)
Nc1ccc(-c2ccc(N)c(S(=O)(=O)O)c2)cc1S(=O)(=O)O,4%,12%,-9%
O=C(/C=C/c1ccccc1)c1ccccc1O,4%,49%,99.2% (active)
CC1=CC(=O)C=CC1(C)C(Cl)(Cl)Cl (stereo not given),-15%,-12%,-1.55%
CCOc1ccc(C(CN2CCOCC2)C(C)=O)cc1OC (stereo not given),-27%,68%,77.7% (active)
S=C(S)OCN1CCOCC1,59%,23%,98.2% (active)
O=C1CSC(=S)N1Cc1cccnc1,4%,47%,34%
Cc1cc(C)c(C(=O)C(C)C(c2ccccc2)c2ccc(Cl)cc2)c(C)c1 (stereo not given),,,-19.2% and -5.7%
CC(O)c1nc2c([nH]1)c(=O)n(C)c(=O)n2C (stereo not given),,,-6.2% and -8.9%
CC(=O)OC1COC(n2cnc3c(=S)nc[nH]c32)C(OC(C)=O)C1OC(C)=O (stereo not given),,,-0.1% and -1.6%
O=C1OC(c2ccccc2)=N/C1=C\c1ccccc1O,,,-13.2% and -16.3%
OCC1OCOC2C(CO)OCOC12 (stereo not given),,,-21.4% and -3.75%
